Experimental data published in the supplement of paper PMC10849652.
Of roughly 7,900 targets only a part is listed; those with a hit were picked by preference. About 0.6% of all pairs of compound and target were hits.

compound: Cc1cc(SCc2sc(-c3ccc(C(F)(F)F)cc3)nc2C)ccc1OCC(=O)O; assay: log2 fold change, soluble protein after heating vs DMSO (PISA); higher = thermal stabilisation; K562 cells, 10 uM, 30 min; active = over 0.2 and 3.5 SD of the protein, either way, in both replicates (recomputed)
Method in brief: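 Aliquots of K562 cells (2×10^6 cells/mL) treated with 10 μM compound for 30 min were heated for 3 min over 48°C-58°C. After pooling and extraction in PBS with 0.5% NP-40 at 4°C, soluble protein from a 21,000xg, 90 min spin was quantified by TMTpro 16plex LC-MS/MS with channel sums equalised. Thermal stability is expressed against control samples, from duplicates, as a log2 fold change.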

Sequence of UniProt Q9P287 (Q9P287 whole entry, looked up): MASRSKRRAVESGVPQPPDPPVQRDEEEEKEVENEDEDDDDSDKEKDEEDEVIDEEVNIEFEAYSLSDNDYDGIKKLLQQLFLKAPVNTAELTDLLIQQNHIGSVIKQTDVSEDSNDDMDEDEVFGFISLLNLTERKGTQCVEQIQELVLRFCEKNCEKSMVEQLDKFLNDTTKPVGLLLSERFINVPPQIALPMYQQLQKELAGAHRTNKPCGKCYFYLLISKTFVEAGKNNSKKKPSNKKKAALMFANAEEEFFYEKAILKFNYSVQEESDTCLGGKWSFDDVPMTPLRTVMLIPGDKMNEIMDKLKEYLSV
Sequence of UniProt Q8N6D5 (Q8N6D5 whole entry, looked up): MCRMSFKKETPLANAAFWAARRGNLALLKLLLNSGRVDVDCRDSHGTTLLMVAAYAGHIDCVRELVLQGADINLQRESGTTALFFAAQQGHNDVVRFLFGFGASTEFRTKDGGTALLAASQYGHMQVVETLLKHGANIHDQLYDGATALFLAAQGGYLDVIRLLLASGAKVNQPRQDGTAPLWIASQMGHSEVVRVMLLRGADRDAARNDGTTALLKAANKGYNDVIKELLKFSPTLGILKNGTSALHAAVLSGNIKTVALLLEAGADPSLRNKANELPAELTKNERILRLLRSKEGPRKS
Sequence of UniProt Q9UKV3 (Q9UKV3 whole entry, looked up): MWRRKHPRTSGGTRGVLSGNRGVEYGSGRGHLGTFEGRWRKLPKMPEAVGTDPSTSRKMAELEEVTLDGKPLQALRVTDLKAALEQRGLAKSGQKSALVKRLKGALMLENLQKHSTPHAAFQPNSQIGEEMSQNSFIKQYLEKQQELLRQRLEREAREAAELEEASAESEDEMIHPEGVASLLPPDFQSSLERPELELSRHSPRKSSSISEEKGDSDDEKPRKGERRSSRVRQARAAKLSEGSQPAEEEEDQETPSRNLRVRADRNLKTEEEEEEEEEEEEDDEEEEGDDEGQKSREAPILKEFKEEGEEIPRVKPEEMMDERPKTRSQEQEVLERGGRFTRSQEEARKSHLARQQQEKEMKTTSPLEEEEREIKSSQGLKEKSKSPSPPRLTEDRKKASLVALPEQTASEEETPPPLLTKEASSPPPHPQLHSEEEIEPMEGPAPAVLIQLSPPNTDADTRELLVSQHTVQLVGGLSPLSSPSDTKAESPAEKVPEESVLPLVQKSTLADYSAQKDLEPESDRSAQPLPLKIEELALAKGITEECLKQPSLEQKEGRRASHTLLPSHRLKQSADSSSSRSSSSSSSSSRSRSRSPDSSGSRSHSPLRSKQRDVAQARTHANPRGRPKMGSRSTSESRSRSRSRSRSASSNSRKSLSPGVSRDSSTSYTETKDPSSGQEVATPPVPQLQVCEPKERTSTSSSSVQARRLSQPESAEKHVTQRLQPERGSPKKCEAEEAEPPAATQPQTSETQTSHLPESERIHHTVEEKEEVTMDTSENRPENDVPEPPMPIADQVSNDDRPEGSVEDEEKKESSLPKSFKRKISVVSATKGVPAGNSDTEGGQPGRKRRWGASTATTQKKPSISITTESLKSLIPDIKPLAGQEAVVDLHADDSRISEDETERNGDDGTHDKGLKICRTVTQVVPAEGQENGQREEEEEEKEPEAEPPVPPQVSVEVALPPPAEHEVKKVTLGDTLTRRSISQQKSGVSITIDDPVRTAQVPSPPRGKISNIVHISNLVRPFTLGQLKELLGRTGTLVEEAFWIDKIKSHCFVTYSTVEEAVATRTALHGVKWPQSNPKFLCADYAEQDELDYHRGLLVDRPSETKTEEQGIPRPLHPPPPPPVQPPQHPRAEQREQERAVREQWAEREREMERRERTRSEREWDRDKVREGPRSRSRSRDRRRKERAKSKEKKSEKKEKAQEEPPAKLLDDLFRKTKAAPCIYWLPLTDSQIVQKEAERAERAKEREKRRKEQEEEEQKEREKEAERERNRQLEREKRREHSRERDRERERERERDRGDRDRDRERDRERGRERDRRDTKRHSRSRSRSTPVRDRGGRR
Sequence of UniProt P55957 (P55957 whole entry, looked up): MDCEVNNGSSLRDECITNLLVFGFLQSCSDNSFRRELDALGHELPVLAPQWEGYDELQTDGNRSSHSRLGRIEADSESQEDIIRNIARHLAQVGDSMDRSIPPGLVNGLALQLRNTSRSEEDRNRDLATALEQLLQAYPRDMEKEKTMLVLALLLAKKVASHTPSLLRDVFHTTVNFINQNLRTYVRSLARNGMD
Sequence of UniProt O95433 (O95433 whole entry, looked up): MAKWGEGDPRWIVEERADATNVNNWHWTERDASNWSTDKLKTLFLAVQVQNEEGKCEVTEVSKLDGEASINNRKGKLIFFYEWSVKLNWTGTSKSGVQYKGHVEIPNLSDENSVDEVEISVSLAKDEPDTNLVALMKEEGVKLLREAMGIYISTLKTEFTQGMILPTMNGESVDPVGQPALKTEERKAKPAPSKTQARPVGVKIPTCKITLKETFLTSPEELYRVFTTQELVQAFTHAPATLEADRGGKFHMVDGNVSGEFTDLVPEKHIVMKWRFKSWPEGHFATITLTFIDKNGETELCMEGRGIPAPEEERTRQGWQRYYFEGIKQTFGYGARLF
Sequence of UniProt O43823 (O43823 whole entry, looked up): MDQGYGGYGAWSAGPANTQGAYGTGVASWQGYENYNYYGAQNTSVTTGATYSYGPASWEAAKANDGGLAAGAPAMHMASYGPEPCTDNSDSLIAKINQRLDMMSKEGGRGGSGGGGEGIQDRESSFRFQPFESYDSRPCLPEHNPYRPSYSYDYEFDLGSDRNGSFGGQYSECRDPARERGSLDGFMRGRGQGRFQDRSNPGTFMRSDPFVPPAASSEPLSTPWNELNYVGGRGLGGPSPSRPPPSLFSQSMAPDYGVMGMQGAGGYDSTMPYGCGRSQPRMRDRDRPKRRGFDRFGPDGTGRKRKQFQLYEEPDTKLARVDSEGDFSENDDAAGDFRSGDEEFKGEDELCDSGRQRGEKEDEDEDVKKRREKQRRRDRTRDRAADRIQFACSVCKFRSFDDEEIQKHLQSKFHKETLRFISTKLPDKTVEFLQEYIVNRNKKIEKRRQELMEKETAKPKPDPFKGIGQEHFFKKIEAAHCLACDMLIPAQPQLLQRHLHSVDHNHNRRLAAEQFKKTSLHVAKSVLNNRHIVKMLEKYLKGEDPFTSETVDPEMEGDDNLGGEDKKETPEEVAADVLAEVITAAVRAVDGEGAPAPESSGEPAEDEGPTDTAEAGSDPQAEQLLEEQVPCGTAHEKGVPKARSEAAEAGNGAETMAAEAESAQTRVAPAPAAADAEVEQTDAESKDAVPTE
Sequence of UniProt Q9NP58 (Q9NP58 whole entry, looked up): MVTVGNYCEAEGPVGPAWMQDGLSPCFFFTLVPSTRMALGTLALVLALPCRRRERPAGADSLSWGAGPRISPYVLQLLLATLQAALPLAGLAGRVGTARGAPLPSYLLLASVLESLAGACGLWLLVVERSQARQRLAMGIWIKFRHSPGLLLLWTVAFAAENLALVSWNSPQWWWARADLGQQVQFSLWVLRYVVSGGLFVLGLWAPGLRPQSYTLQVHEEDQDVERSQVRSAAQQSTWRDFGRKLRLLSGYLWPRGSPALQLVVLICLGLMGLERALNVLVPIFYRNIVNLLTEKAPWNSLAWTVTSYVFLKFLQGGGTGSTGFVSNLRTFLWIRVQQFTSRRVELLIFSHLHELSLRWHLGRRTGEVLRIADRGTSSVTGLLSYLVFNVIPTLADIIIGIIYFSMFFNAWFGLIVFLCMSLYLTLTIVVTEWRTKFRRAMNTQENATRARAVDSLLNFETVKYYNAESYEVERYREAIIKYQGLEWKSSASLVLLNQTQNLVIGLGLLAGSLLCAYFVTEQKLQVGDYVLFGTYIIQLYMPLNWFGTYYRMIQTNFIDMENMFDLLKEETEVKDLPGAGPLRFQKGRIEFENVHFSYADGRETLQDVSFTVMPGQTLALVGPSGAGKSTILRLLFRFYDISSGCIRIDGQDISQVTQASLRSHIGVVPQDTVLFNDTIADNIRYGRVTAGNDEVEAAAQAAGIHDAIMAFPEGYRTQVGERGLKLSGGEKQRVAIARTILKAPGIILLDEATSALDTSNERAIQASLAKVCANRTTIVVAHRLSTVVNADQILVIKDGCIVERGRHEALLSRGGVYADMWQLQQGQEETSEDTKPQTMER
Sequence of UniProt P08243 (P08243 whole entry, looked up): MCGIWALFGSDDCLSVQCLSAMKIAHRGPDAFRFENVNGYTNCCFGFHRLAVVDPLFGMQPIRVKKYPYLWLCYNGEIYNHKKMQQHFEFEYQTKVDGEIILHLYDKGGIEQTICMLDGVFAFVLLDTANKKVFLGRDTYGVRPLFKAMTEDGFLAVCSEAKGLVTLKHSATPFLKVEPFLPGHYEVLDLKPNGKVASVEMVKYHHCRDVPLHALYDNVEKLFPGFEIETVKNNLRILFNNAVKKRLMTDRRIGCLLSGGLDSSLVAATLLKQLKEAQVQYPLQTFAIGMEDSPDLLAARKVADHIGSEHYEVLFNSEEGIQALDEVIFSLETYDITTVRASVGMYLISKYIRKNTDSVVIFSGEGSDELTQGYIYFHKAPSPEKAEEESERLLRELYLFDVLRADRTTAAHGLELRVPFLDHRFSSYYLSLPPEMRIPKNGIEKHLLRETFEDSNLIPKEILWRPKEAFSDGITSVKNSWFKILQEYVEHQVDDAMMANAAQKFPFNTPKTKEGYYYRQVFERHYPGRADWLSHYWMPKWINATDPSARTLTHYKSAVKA
Sequence of UniProt Q9NUQ2 (Q9NUQ2 whole entry, looked up): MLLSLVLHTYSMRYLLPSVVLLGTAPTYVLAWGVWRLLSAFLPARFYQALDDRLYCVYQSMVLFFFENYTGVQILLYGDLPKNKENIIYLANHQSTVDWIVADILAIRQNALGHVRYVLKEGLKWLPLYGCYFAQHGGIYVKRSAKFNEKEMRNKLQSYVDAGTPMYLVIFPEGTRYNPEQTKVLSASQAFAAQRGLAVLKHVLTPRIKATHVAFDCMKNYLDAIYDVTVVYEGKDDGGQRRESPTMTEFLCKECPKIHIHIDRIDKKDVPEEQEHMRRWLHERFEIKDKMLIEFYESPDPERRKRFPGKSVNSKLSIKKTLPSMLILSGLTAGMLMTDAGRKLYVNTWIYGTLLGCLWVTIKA

log2 fold change, inactive:
AAMP (UniProt Q13685) -0.03
AKAP8 (UniProt O43823) 0.061
ABITRAM (UniProt Q9NX38) 0.079
ARL6IP4 (UniProt Q66PJ3) -0.038
ATP6V1H (UniProt Q9UI12) 0.014
B4GALT1 (UniProt P15291) 0.049
ASNS (UniProt P08243) -0.016
BCCIP (UniProt Q9P287) 0.037
BUB1B isoform 3 (UniProt O60566) 0.057
ATP9B (UniProt O43861) 0
ATP2A3 isoform 2 (UniProt Q93084) -0.025
ACAD9 (UniProt Q9H845) -0.052
BRD8 (UniProt Q9H0E9) -0.054
AGPAT5 (UniProt Q9NUQ2) -0.029
AIP (UniProt O00170) 0.038
ACADVL isoform 3 (UniProt P49748) -0.005
BID isoform 2 (UniProt P55957) -0.003
BCL9L (UniProt Q86UU0) -0.112
ARFGAP2 (UniProt Q8N6H7) 0.066
AHSA1 (UniProt O95433) 0.023
ANKRD29 (UniProt Q8N6D5) 0.017
BRAP (UniProt Q7Z569) 0.093
BCCIP isoform 2 (UniProt Q9P287) 0.011
ACP2 (UniProt P11117) -0.031
B4GALNT1 (UniProt Q00973) 0.12
ACIN1 (UniProt Q9UKV3) 0.002
BCLAF1 (UniProt Q9NYF8) -0.01
ABCA3 (UniProt Q99758) 0.014
ATP5IF1 (UniProt Q9UII2) -0.082
AGO1 (UniProt Q9UL18) 0.002
ADH5 (UniProt P11766) -0.031
ARGLU1 (UniProt Q9NWB6) -0.027
ABCB6 (UniProt Q9NP58) -0.028
ARFIP1 (UniProt P53367) 0.014
ATG4B isoform 2 (UniProt Q9Y4P1) 0.184
